For 13 molecules, Potency and outcome results are on record in PubChem BioAssay (Tox21).

A short description of assay [1]: qHTS assay to identify aromatase inhibitors - cell viability counter screen (AID 743084).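 Also: cells stimulated with testosterone during compound exposure; nearly all actives have a fitted effect of over 55% in size.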 Also: potency is read from the fitted curve at half-maximal effect.
The nature of assay [2]: qHTS assay to identify small molecule that activate the aryl hydrocarbon receptor (AhR) signaling pathway - cell viability counter screen (AID 743086). Also: nearly all actives have a fitted effect of over 45% in size. Also: potency is read from the fitted curve at half-maximal effect. In a few lines:
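HepG2-AhR-luc (HG2L7.5c1) cells, 4000/well, were preincubated 5 h at 37C, exposed to compound in qHTS format for 24 hr at 37C, then given CellTiter-Fluor for 30 min; viability was read as fluorescence in the reporter wells.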

Assay [3] is described as follows: qHTS assay for small molecule agonists of the antioxidant response element (ARE) signaling pathway (AID 743202; active = well fitted activation curve with a large enough effect in the signal ratio in the repeat runs, not every such curve was filed as active; the % refers to the signal ratio; also: potency is read from the fitted curve at half-maximal effect). An outline of the steps: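 Following a 16 h, 37 C exposure of reporter HepG2 cells (ARE-driven beta-lactamase, 2,000 cells/well) to compounds, FRET substrate was applied for 2 h at room temperature and fluorescence intensity recorded.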
Assay [4] in a line: qHTS assay to identify small molecule agonists of the peroxisome proliferator-activated receptor delta (PPARd) signaling pathway - cell viability counter screen (AID 743211). Also: nearly all actives have a fitted effect of over 55% in size. In a few lines:
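PPARd-bla HEK293H cells (3000/well) were pre-incubated 5 h at 37 C, then exposed to compound for 17 h at 37 C. After 2 h with LiveBLAzer substrate, CellTiter-Glo was added to the same wells; luminescence read after 30 min at room temperature.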

For assay [5], the target named is Peroxisome proliferator-activated receptor delta (Homo sapiens) (UniProt Q03181). Kind of assay: qHTS assay to identify small molecule agonists of the peroxisome proliferator-activated receptor delta (PPARd) signaling pathway (AID 743212; calls by dose curve). An outline of the steps:
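Beta-lactamase reporter read by fluorescence (LiveBLAzer B/G FRET, 2 h, room temperature). Test agents, in DMSO, incubated at 37 C with PPARd-bla HEK293H cells.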

The nature of assay [6]: qHTS assay to identify small molecule antagonists of the peroxisome proliferator-activated receptor delta (PPARd) signaling pathway - cell viability counter screen (AID 743213). Also: nearly all actives have a fitted effect of over 50% in size. An outline of the steps:
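Luminescence from CellTiter-Glo, added after the bla read and incubated 30 min at room temperature, gives viability of HEK293H PPARd-bla cells exposed to compounds for 17 h at 37 C with 300 nM L165041.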

Assay [7] in a line: qHTS assay to identify small molecule antagonists of the farnesoid-X-receptor (FXR) signaling pathway - cell viability counter screen (AID 743221; active = well fitted cell-killing curve with a large enough effect in the repeat runs, not every such curve was filed as active; also: nearly all actives have a fitted effect of over 50% in size). In a few lines: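 GeneBLAzer FXR-UAS-bla HEK 293T cells, compound plus chenodeoxycholic acid (50 uM final), 16 h at 37 C. CellTiter-Glo added to the same wells after the beta-lactamase read; luminescence read after 30 min at room temperature as viability.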

For assay [8], the target named is Vitamin D3 receptor (Homo sapiens) (UniProt P11473). As to the kind of experiment: qHTS assay to identify small molecule agonists of the vitamin D receptor (VDR) signaling pathway (AID 743222; calls by dose curve). An outline of the steps: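 Fluorescence from cleaved LiveBLAzer B/G FRET substrate served as readout. VDR-bla cells had been treated 16 h at 37C with test compounds in DMSO, following a 4 h settling period, and substrate was loaded for 2 h at RT.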

The target is the same in assay [9]. Kind of assay: qHTS assay to identify small molecule antagonists of the vitamin D receptor (VDR) signaling pathway (AID 743223; active = well fitted inhibition curve with a large enough effect in the signal ratio in the repeat runs, not every such curve was filed as active; the % refers to the signal ratio). An outline of the steps: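 VDR-bla cells were treated with compound plus 3 nM final 1alpha,25-dihydroxyvitamin D3 for 16 h at 37C. Beta-lactamase reporter read by B/G FRET substrate fluorescence after 2 h at room temperature. qHTS format.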

In assay [10] the target is Peroxisome proliferator-activated receptor gamma (Homo sapiens) (UniProt P37231). Kind of assay: qHTS assay to identify small molecule antagonists of the peroxisome proliferator-activated receptor gamma (PPARg) signaling pathway (AID 743191; calls by dose curve; also: nearly all actives have a fitted effect of over 30% in size; also: potency is read from the fitted curve at half-maximal effect). An outline of the steps:
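GeneBLAzer PPARg UAS-bla HEK293H cells carrying a UAS-driven beta-lactamase reporter were plated at 3000 cells/well, preincubated 5 h at 37C, then given compound for 17 h at 37C; LiveBLAzer B/G FRET substrate was read after 1 h at room temperature.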

Assay [11] is described as follows: qHTS assay for small molecule activators of the heat shock response signaling pathway - cell viability counter screen (AID 743209). Also: nearly all actives have a fitted effect of over 50% in size. Also: potency is read from the fitted curve at half-maximal effect. In a few lines: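 Viability of HSE-bla HeLa cells is measured with CellTiter-Glo in the wells already used for the reporter read. Compound exposure lasts 5 h at 37 C, and luminescence is read after 30 min at room temperature.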
Assay [12] can be described thus: qHTS assay for small molecule activators of the heat shock response signaling pathway (AID 743210; active = well fitted activation curve with a large enough effect in the signal ratio in the repeat runs, with a control signal flat, not every such curve was filed as active; the % refers to the signal ratio; also: series mostly up to about 63 µM). An outline of the steps: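 Heat shock element–beta-lactamase HeLa reporter cells; qHTS with compounds for 5 h at 37 C; detection by FRET substrate fluorescence after 2.5 h at RT.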
Assay [13] is described as follows: qHTS assay to identify small molecule agonists of the farnesoid-X-receptor (FXR) signaling pathway - cell viability counter screen (AID 743218). Also: nearly all actives have a fitted effect of over 45% in size. In a few lines:
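Viability of FXR-bla HEK 293T cells is measured by ATP-based CellTiter-Glo luminescence following 16 h compound treatment at 37 C and a prior 2 h room-temperature beta-lactamase substrate step.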

Assay [14] concerns the target Bile acid receptor (Homo sapiens) (UniProt Q96RI1). Kind of assay: qHTS assay to identify small molecule agonists of the farnesoid-X-receptor (FXR) signaling pathway (AID 743220; active = well fitted activation curve with a large enough effect in the signal ratio in the repeat runs, not every such curve was filed as active; the % refers to the signal ratio). In a few lines: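 FXR-UAS-bla HEK 293T cells carrying a UAS-driven beta-lactamase reporter were plated for 5 h at 37C/5% CO2, then exposed to DMSO-dissolved Tox21 10K compounds for 16 h at 37C. A LiveBLAzer B/G FRET substrate was loaded for 2 h at room temperature before fluorescence reading.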

A short description of assay [15]: qHTS assay to identify small molecule antagonists of the peroxisome proliferator-activated receptor gamma (PPARg) signaling pathway - cell viability counter screen (AID 743194). Also: nearly all actives have a fitted effect of over 55% in size. Conditions: Potency: co-treated with 50 nM rosiglitazone. An outline of the steps:
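PPARg-UAS-bla HEK293H cells were plated, rested 5 h at 37 C, then treated with compounds plus rosiglitazone (50 nM final) for 17 h at 37 C; viability was then read by CellTiter-Glo luminescence after 30 min at room temperature.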

The nature of assay [16]: qHTS assay for small molecule agonists of the antioxidant response element (ARE) signaling pathway - cell viability counter screen (AID 743203; calls by dose curve; also: nearly all actives have a fitted effect of over 55% in size; also: potency is read from the fitted curve at half-maximal effect). In a few lines:
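Viability counter screen: stably transfected ARE-bla HepG2 line, 16 hrs compound exposure at 37C/5% CO2, ATP-based CellTiter-Glo luminescence measured in the reporter wells.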

In assay [17] the target is Peroxisome proliferator-activated receptor delta (Homo sapiens) (UniProt Q03181). As to the kind of experiment: qHTS assay to identify small molecule antagonists of the peroxisome proliferator-activated receptor delta (PPARd) signaling pathway (AID 743215; active = well fitted inhibition curve with a large enough effect in the signal ratio in the repeat runs, not every such curve was filed as active; the % refers to the signal ratio;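 also: cells stimulated with agonist L165041 at 300 nM final during compound exposure; series mostly up to about 62 µM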). In a few lines: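 Plated HEK293H PPARd-bla cells rested 5 h at 37 C and 5% CO2. Compound, then agonist L165041 at 300 nM final, was added; 17 h at 37 C followed. Substrate loading, 2 h room temperature, fluorescence measured.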

The target of assay [18] is Bile acid receptor (Homo sapiens) (UniProt Q96RI1). As to the kind of experiment: qHTS assay to identify small molecule antagonists of the farnesoid-X-receptor (FXR) signaling pathway (AID 743217; active = well fitted inhibition curve with a large enough effect in the signal ratio in the repeat runs, not every such curve was filed as active; the % refers to the signal ratio). In a few lines:
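Screen of the Tox21 10K library in quantitative HTS format using FXR-UAS-bla HEK 293T reporter cells. Agonist chenodeoxycholic acid, 50 uM final, added with compounds; 16 h incubation at 37 °C; beta-lactamase FRET fluorescence measured.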

In assay [19] the target is Aryl hydrocarbon receptor (Homo sapiens) (UniProt P35869). As to the kind of experiment: qHTS assay to identify small molecule that activate the aryl hydrocarbon receptor (AhR) signaling pathway (AID 743085).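 Also: HG2L7.5c1 human HepG2 liver cells with stably integrated DRE-driven firefly reporter; series mostly up to about 70 µM; nearly all actives have a fitted effect of over 15% in size.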 In a few lines:
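HepG2 cells stably carrying a 20-DRE firefly luciferase reporter (HG2L7.5c1) treated with compound for 24 hr at 37C. Luciferase read by ONE-Glo luminescence, with CellTiter-Fluor viability read first.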

Assay [20] deals with Peroxisome proliferator-activated receptor gamma (Homo sapiens) (UniProt P37231). Kind of assay: qHTS assay to identify small molecule agonists of the peroxisome proliferator-activated receptor gamma (PPARg) signaling pathway (AID 743094; active = well fitted activation curve with a large enough effect in the signal ratio in the repeat runs, not every such curve was filed as active; the % refers to the signal ratio). In a few lines: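 Reporter activation was scored by fluorescence of cleaved LiveBLAzer B/G substrate (1 h, room temperature) in PPARg-bla HEK293H cells previously treated 17 h at 37C with DMSO-dissolved compounds.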

Inconclusive results are not listed. Active and inactive are the calls of the source. Unless noted, calls follow the shape of the dose curve; as a rule, active = well fitted curve in the direction sought with a large enough effect in the repeat runs; inconclusive = weak or mixed curves; inactive = no such curve, though single readings can be large; an effect the other way counts as inactive or inconclusive.

Sequence of Vitamin D3 receptor (Homo sapiens) (P11473 whole entry, looked up): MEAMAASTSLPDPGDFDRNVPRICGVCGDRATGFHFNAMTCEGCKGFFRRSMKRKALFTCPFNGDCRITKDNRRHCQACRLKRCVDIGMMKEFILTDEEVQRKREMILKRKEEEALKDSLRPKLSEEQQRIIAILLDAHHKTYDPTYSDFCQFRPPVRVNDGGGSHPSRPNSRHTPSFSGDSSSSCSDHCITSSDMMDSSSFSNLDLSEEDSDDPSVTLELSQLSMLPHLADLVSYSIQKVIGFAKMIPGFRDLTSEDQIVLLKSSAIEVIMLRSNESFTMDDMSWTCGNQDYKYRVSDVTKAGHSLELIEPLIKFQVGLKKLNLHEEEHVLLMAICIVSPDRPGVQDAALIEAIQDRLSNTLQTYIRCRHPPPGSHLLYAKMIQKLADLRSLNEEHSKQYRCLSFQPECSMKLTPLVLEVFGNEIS
Sequence of Peroxisome proliferator-activated receptor gamma (Homo sapiens) (P37231 whole entry, looked up): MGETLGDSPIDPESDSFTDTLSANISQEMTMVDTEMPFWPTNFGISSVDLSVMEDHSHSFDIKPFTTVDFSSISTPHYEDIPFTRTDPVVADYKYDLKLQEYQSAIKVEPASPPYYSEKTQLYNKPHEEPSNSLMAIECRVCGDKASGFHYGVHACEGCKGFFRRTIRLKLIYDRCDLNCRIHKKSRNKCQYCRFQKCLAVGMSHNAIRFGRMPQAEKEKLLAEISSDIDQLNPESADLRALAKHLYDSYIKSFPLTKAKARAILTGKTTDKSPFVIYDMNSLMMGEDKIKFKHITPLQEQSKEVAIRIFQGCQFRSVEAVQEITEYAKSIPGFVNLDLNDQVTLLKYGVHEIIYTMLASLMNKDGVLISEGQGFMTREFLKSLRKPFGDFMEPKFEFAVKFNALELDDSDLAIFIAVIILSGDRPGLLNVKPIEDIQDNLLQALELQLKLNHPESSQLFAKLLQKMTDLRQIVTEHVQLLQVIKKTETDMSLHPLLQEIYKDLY
Sequence of Aryl hydrocarbon receptor (Homo sapiens) (P35869 whole entry, looked up): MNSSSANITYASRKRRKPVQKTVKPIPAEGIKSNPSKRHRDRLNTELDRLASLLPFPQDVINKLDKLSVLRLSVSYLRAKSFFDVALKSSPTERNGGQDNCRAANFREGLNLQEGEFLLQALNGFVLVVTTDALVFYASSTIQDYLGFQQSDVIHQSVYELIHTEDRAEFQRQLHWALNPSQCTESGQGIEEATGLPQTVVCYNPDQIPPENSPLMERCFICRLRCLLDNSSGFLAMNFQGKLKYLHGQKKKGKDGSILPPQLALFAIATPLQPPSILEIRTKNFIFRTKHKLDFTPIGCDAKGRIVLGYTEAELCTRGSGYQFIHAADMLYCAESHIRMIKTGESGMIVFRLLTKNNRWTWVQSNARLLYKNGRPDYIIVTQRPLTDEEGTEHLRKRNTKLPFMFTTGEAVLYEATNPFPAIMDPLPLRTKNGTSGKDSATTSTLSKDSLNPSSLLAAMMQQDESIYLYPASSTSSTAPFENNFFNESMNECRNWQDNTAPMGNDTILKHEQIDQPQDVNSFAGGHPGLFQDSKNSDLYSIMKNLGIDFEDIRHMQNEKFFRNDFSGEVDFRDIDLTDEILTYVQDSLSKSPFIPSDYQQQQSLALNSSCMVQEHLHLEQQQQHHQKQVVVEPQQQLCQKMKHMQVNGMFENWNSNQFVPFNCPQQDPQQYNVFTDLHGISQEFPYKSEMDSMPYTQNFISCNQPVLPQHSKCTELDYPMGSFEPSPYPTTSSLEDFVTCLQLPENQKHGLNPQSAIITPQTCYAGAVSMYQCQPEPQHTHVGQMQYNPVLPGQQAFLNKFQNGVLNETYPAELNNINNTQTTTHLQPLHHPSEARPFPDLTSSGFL
Sequence of Peroxisome proliferator-activated receptor delta (Homo sapiens) (Q03181 whole entry, looked up): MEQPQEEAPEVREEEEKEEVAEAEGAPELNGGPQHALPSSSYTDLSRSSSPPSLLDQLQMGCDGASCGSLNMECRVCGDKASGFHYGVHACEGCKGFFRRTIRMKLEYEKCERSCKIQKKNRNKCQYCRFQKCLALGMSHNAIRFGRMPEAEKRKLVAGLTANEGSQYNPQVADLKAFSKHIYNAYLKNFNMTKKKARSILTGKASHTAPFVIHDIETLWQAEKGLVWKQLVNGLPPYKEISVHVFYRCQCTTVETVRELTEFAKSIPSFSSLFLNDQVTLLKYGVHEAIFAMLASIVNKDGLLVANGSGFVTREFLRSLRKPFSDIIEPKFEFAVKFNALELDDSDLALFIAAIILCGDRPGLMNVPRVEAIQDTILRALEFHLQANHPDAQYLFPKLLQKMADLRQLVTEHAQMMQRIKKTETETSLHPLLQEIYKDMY
Sequence of Bile acid receptor (Homo sapiens) (Q96RI1 whole entry, looked up): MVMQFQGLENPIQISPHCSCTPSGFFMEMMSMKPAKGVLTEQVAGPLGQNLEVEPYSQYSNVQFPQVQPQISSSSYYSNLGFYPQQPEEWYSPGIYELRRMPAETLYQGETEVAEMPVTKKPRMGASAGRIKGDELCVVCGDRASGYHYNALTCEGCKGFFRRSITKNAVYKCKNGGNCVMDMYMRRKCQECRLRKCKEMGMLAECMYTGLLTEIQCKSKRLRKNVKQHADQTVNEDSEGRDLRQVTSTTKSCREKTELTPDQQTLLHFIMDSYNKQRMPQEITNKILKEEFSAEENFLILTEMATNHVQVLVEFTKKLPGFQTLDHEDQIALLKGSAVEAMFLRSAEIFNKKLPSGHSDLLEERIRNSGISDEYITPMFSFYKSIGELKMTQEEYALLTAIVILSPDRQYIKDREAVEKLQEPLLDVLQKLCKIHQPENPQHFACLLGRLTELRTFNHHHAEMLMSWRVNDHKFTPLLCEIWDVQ

On to `S=C=NCc1ccccc1`, for which the Potency entry in assay [1], in assay [2], in [4], in assay [6] and in assay [7] was “inactive” each time. In addition, the Potency in assay [3] was 24.6 µM (active). The molecule was called inactive in [5], in [8] and in assay [9].

Take `CO/C=C(/C(=O)OC)c1ccccc1COc1cccc(C(F)(F)F)n1`: the Potency in assay [1] was 61.1 µM (active); in [10], 4.36 µM (active). Further, the Potency result in assay [2], in [11], in [6], in assay [13] and in [7] was “inactive” each time. The molecule was called inactive in assay [12], in assay [14] and in assay [8].

With `Clc1cccc(SC2CCNCC2)n1`, the Potency result in assay [1], in assay [10], in assay [15], in assay [3], in assay [16] and in assay [11] was “inactive” throughout. Further, the Potency entry in assay [4], in assay [6], in [17], in assay [18], in assay [13] and in assay [7] was “inactive” throughout. In assay [2], the Potency was 29.8 µM (active). In addition, the call in assay [12], in assay [5], in [14] and in assay [9] was inactive.

On to `N#Cc1cc(I)c(O)c(I)c1`, for which the Potency result in assay [1], in assay [2], in [11], in [17] and in assay [7] was “inactive” each time. Moreover, the molecule was classed as inactive in [12] and in [8].

For the molecule `CCBr`, the Potency result in assay [1], in assay [2], in assay [15], in assay [16], in assay [11] and in [4] was “inactive” in each case. Further, the Potency entry in assay [6], in [17], in [13] and in assay [7] was “inactive” in each case. The outcome in [5], in assay [8] and in [9] was inactive.

Regarding `CC1CC(CC2CCC(N)C(C)C2)CCC1N` (stereo not given), the Potency entry in assay [19], in [20], in [15], in assay [16], in [11] and in assay [4] was “inactive” each time. Moreover, the Potency result in [17] is “inactive”. Moreover, the molecule was called inactive in assay [12], in assay [5] and in [8].

Take `Cc1ccc(-c2c(Cl)nc(C#N)n2S(=O)(=O)N(C)C)cc1`: the Potency result in assay [19], in assay [2], in assay [20], in assay [11], in [13] and in [7] was “inactive” each time. Also, the outcome in assay [8] was inactive.

`CO/N=C(/C(=O)OC)c1ccccc1COc1ccccc1C`: the Potency result in assay [19], in assay [2], in [15], in assay [16], in assay [11] and in [4] was “inactive” in each case. Further, the Potency entry in [6], in assay [13] and in assay [7] was “inactive” throughout. In addition, the Potency in assay [3] is 19.3 µM (active). In addition, the call in [12], in assay [14] and in assay [8] was inactive.

For `C[C@@H]1CC[C@H]2[C@@H](C)C(=O)O[C@@H]3O[C@@]4(C)CC[C@@H]1[C@]32OO4`, the Potency entry in assay [19], in assay [15], in [16], in assay [11], in assay [4] and in assay [6] was “inactive” throughout. For the same molecule, the Potency entry in assay [18] and in assay [7] was “inactive” each time. Moreover, the outcome in assay [12], in assay [14] and in [8] was inactive.

As to `Sc1ccccc1Cl`, the Potency entry in assay [15], in assay [3], in assay [16], in [11], in assay [4] and in assay [6] was “inactive” each time. The Potency entry in assay [17], in assay [18], in [13] and in assay [7] was “inactive” in each case. For the same molecule, the call in assay [12], in assay [5], in assay [14], in assay [8] and in assay [9] was inactive.

For `CC1Sc2c(C(=O)O)c(=O)c3cc(F)c(N4CCNCC4)cc3n21` (stereo not given), the Potency entry in assay [15], in [3], in assay [16], in [11], in assay [4] and in assay [6] was “inactive” in each case. For the same molecule, the Potency entry in assay [17], in assay [18], in [13] and in [7] was “inactive” each time. For the same molecule, the result in assay [12], in assay [5], in assay [14] and in [8] was inactive.

For `O=C(Nc1ccccc1)Nc1ccnc(Cl)c1`, the Potency result in assay [11], in [4], in assay [6], in [13] and in assay [7] was “inactive” throughout. Also, the outcome in assay [12], in [5], in assay [14] and in assay [8] was inactive.

For `Clc1cc(C(Cl)(Cl)Cl)cnc1Cl`, the Potency entry in assay [2], in assay [20], in assay [10], in assay [15], in assay [4] and in [6] was “inactive” throughout. In addition, the Potency entry in assay [17], in assay [18], in [13] and in assay [7] was “inactive” in each case. For the same molecule, the values for the Potency in assay [16] and in assay [11] were 61.1 µM (active) and 49 µM (active), respectively. Besides, the result in [14], in assay [8] and in assay [9] was inactive.
